Screening results as filed in PubChem BioAssay.
Rows were chosen to be rich in hits. Some 19% of all compounds tested hit in one or more screens of this group.
TDP1 cell CPT: DT40-hTDP1 cell growth loss with CPT; chicken DT40 Tdp1-/-;hTDP1 cells + 20 nM CPT, ATP luminescence, 48 h; Potency, µM (highest dose often 46.2 µM), most hits filed as inhibitors; 420,000 tested, 12% active; AID 686979; note: nearly all actives have a fitted effect of over 55% in size
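Chicken DT40 Tdp1-/- cells complemented with human TDP1, 400 cells/well, exposed to compounds plus 20 nM camptothecin for at least 48 h at 37 C; viability read as ATP content by CellTiter-Glo luminescence.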
ELG1 repair inh: ELG1-dependent DNA repair inhibition. HEK293T ELG1-luciferase reporter, luminescence, 16 h; DNA damage induced by 5-fluorouridine. AID 504467. 330,000 tested, 2.3% active. Potency, µM (top dose mostly 46.1 µM), hits mostly inhibitors; note: nearly all actives have a fitted effect of over 55% in size
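Luminescence from the luciferase reporter, measured 30 min after ONE-Glo reagent at room temperature, was the read-out. Beforehand, 2,000 cells per well were exposed for 16 hr at 37 °C to 5-fluorouridine together with compound or vehicle.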
HT1080-NT tox: kills 2HG-producing HT-1080-NT fibrosarcoma cells. HT-1080-NT fibrosarcoma viability, CellTiter-Glo ATP luminescence, 48 h. Potency, µM (top dose mostly 46.1 µM), actives largely listed as cytotoxic. 360,000 tested, 1.6% active. AID 686970;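 note: NT is the 2HG producing partner of a matched IDH1 knockdown line; nearly all actives have a fitted effect of over 55% in size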
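Toxicity toward the 2HG-producing NT line was scored as %Activity, normalised to DMSO and no-cell wells, from CellTiter-Glo luminescence after 48 hours' treatment.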
TDP1 cell noCPT: qHTS for Inhibitors of human tyrosyl-DNA phosphodiesterase 1 (TDP1): qHTS in cells in absence of CPT; DT40 Tdp1-/- hTDP1 cells, no CPT, ATP luminescence, 48 h; Potency, µM (top dose mostly 46.2 µM), hits mostly inhibitors; 420,000 tested, 15% active; note: nearly all actives have a fitted effect of over 55% in size
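Seeded 400 DT40-hTDP1 cells/well (vehicle DMSO, no 20 nM CPT); pinned compounds; ≥48 hr at 37 °C; CellTiter-Glo luminescence as viability measure.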
HT1080 IDH1KD tx: toxicity to HT-1080 IDH1 knockdown cells (counter line) | HT-1080 IDH1 knockdown viability, ATP luminescence, 48 h | Potency, µM (series often up to 46.1 µM), most hits filed as cytotoxic | 360,000 tested, 2% active | AID 686971
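CellTiter-Glo luminescence after 48 h compound exposure at 37 degrees C of IDH1-knockdown HT-1080 cells in 5% FBS RPMI. %Activity scaled between DMSO wells and cell-free media wells, with curves fitted and assigned curve classes.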
IL-1B inflam inh: inhibitors of inflammasome signaling (IL-1 beta secretion) | activity change, % at 57.5 µM | 360,000 tested, 4.7% active | THP-1 LPS/ATP IL-1B secretion, AlphaLISA, 16 h; stronger effect = lower value; in the data active = activity change below about -50%; inconclusive = mostly about -30% to -49%
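THP-1 cells pretreated 1 hr with compounds (up to 57.5 uM final), then stimulated with LPS (250 ng/mL final) plus ATP (1.25 mM final); secreted IL-1B measured by AlphaLISA after 16 hr, decreased signal indicating inhibition.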
A number is an active result; 0 = inactive; ? = inconclusive; - = no result shown; [ ] = remark or other dose. Unless noted, calls come from the whole dose curve; as a rule, active = well fitted curve in the direction sought with a large enough effect; inconclusive = small, poorly fitted or top-dose-only effect, or another doubt; inactive = no such curve, though single readings can be large; an effect the other way counts as inactive or inconclusive.

SMILES | TDP1 cell CPT | ELG1 repair inh | HT1080-NT tox | TDP1 cell noCPT | HT1080 IDH1KD tx | IL-1B inflam inh
Cc1nn(Cc2ccccc2)c(Cl)c1C(=O)NC1CCCc2ccccc21 (configuration not stated) | ? | ? | 0 | 20.6µM | 0 | 0
CCCN1C[C@H](C)N([C@H](c2ccc(C(=O)N(CC)CC)cc2)c2cccc(OC)c2)C[C@H]1C | 0 | - | - | 0 | - | -
O=c1[nH]c2ccccc2n1C1CCN(C(c2cccc3ccccc23)c2nnnn2-c2ccc3c(c2)OCCO3)CC1 (configuration not stated) | 4.61µM | - | ? | 2.59µM | ? | 0
COC(=O)C1=C(c2ccc3ccccc3c2)C[C@@H]2CC[C@H]1N2C(=O)N1CCC(O)CC1 | ? | 0 | 0 | ? | 0 | 0
COCCNC(=O)N1[C@H]2CC[C@@H]1C(C(=O)OC)=C(c1ccc(OC)c(OC)c1)C2 | 0 | ? | 0 | 0 | 0 | 0
CCOc1ccc(CCNC(=O)c2cc3c(-c4cccc(OC)c4)nn(C)c3s2)cc1OCC | ? | - | - | 18µM | - | -
COc1ccc(CN2CC=C(c3ccc(F)cc3)CC2)cc1Br | ? | 0 | 0 | 29µM | 0 | 0
COC(=O)OCC12CCC(O1)C1(C)C(=O)OCC21 (configuration not stated) | ? | 0 | 0 | 29.1µM | 0 | 0
c1ccc(N2CCC3(CCNCC3)CC2)nc1 | 18µM | - | - | ? | - | -
COC(=O)C(O)(c1ccc(N(C)C(=O)c2cccs2)cc1)C(F)(F)F (configuration not stated) | 3.3µM | 0 | 0 | ? | 0 | 0
Cc1cc(OC(=O)c2cccs2)c2c3c(c(=O)oc2c1)CCCC3 | 18µM | 0 | 0 | 5.2µM | 0 | ?
Cc1nc2ccccc2c(=O)n1-c1ccc(Br)cc1[N+](=O)[O-] | ? | 0 | 0 | ? | 0 | 0
COc1ccc(-c2nn(CCC#N)cc2C(=O)NCc2ccccc2)cc1OC | 0 | 0 | 0 | 0 | 0 | 0
Oc1ccc2c3c1O[C@H]1c4[nH]c5ccccc5c4C[C@@]4(O)[C@@H](C2)N(CC2CC2)CC[C@]314 | 0 | 0 | ? | 0 | ? | -61.3
CC(Cc1ccccc1)NCC(=O)Nc1cc(N(C)C)nc2ccccc12 (configuration not stated) | ? | ? | ? | ? | 23µM | -
O=C(Cn1c(=O)oc2cc(S(=O)(=O)N3CCCCCC3)ccc21)NCc1ccccc1Cl | 9.2µM | - | - | 7.3µM | - | -
Oc1ccccc1Cl | 0 | 0 | 0 | 0 | 0 | 0
Cc1c(CC(=O)N2C[C@H]3C[C@@H](C2)c2cccc(=O)n2C3)c(=O)oc2cc(O)c(Cl)cc12 | 0 | 0 | 0 | 0 | 0 | 0
CC(=O)NS(=O)(=O)c1ccc(NC(=O)c2cccn(Cc3ccc(Cl)cc3)c2=O)cc1 | 0 | - | - | 0 | - | -
Cc1[nH]c2ccccc2c1C(=O)CN1CC=C(c2ccccc2)CC1 | 16.4µM | 0 | 0 | ? | 0 | 0
CCCCOP(=O)(OCCCC)C1(C)CC(=O)CC(C)(C)C1 (configuration not stated) | ? | - | 0 | 0 | 0 | 0
O=C(Oc1c(Cl)cc(Cl)c2ccccc12)N1CCCCC1 | ? | ? | 0 | ? | 0 | 0
CN(Cc1ccccc1)C(=O)c1ccc(NC(=O)C2CCN(C(=O)OC(C)(C)C)CC2)cc1 | 23.1µM | 10.3µM | 0 | 14.6µM | 0 | 0
COc1cc(NC(=O)c2ccco2)ccc1NC(=O)c1ccccc1Cl | 0 | 0 | 0 | ? | 0 | ?
